Compound activity as filed in PubChem BioAssay.
Rows were chosen to be rich in hits. Some 12% of all compounds tested hit in one or more screens of this group.
Sfp PPTase inh: Sfp phosphopantetheinyl transferase inhibition; Q9F4F7; Biochemical Sfp PPTase activity, qHTS; Potency, µM, for inactives: largest response in the series, negative = inhibition, hits mostly inhibitors; 310,000 tested, 3.5% active;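 further: the enzyme is Sfp with the accession as filed and its product quenches rhodamine fluorescence; 0% = enzyme reaction without inhibitor and -100% = no enzyme wells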
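With Hepes-Na pH 7.6 buffer containing 10 mM MgCl2, Sfp (15 nM) modified BHQ-2-YbbR (12.5 uM) using rhodamine-CoA (5 uM). Two reads 30 minutes apart at 525/598 nm yielded each well's rate.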
JMJD2A Tudor inh: blocks the human JMJD2A Tudor domain; AID 504339; AlphaScreen JMJD2A-Tudor / H3K4me3 peptide binding; 390,000 tested, 4.4% active; Potency, µM (top dose mostly 114 µM), without a hit: top-dose activity change, negative = inhibition, most hits filed as inhibitors; O75164; further: on the % scale 0 is the no-effect control and ±100 the full control effect; nearly all actives have a fitted effect of over 50% in size
Target sequence (O75164 whole entry, looked up, the tested form may be a part): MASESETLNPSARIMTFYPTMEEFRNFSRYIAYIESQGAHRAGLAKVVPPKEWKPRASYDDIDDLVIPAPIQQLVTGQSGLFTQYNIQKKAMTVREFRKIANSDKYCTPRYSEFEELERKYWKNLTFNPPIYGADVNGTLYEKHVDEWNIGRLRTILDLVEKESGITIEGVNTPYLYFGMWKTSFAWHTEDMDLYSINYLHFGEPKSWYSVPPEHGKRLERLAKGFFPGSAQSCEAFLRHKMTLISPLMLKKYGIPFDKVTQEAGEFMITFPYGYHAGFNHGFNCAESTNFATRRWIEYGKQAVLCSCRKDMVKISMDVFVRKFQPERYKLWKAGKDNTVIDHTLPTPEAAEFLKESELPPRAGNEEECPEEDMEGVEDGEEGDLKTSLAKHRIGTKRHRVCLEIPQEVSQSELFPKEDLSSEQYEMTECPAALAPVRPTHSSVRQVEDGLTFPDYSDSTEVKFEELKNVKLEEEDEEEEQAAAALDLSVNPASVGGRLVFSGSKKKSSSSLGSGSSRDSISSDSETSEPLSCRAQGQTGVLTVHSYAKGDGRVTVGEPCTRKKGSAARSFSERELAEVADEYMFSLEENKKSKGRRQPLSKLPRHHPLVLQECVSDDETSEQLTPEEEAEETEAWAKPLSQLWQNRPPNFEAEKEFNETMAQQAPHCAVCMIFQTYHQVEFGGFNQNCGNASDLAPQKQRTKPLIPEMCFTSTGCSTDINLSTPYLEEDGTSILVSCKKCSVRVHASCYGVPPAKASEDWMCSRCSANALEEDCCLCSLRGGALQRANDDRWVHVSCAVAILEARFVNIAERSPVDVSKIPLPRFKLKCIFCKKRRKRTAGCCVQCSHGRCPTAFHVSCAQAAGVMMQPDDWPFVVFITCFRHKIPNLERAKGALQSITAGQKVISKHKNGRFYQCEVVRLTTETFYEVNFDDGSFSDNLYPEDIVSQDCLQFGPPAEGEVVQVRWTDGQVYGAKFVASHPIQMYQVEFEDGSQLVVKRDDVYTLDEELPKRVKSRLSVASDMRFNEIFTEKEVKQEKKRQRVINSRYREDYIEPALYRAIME
G9a inh: inhibitors of human histone lysine methyltransferase G9a; Potency, µM (highest dose often 102 µM), without a hit: at the highest dose activity, negative = inhibition, usual class: inhibitors; Q96KQ7; 350,000 tested, 8.8% active; AID 504332; G9a H3K9 monomethylation, AlphaScreen, 2 h; further: on the % scale 0 is the no-effect control and ±100 the full control effect; nearly all actives have a fitted effect of over 75% in size
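AlphaScreen read-out: biotin-H3K9 peptide (500 nM) methylation by 20 nM enzyme with 20 uM SAM, 2 h at room temperature after 15 min compound preincubation; anti-monomethyl H3K9 antibody plus donor/acceptor beads, 10 min dark.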
HP1b binding inh: inhibitors of HP1-beta chromodomain binding to methylated histone tails; P83916; AlphaScreen HP1-beta / biotin-H3K9me3 peptide binding; Potency, µM (doses to about 114 µM), for inactives: at the highest dose activity change, negative = inhibition, most hits filed as inhibitors; 390,000 tested, 0.56% active; further: nearly all actives have a fitted effect of over 70% in size
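AlphaScreen: HP1-beta (50 nM) preformed 30 min with biotin-H3(1-18)K9me3 peptide (50 nM) in PBS pH 7.4, 0.01% Tween-20. Compound added for 30 min at RT, then streptavidin donor/nickel chelate acceptor beads (10 ug/mL) for 30 min.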
BAZ2B block: BAZ2B (human) inhibition; Q9UIF8; AlphaScreen BAZ2B-H3K14Ac peptide displacement; Potency, µM (series often up to 114 µM), without a hit: top-dose activity change, negative = inhibition, actives largely listed as inhibitors; 360,000 tested, 4.4% active; AID 504333; further: on the % scale 0 is the no-effect control and ±100 the full control effect; nearly all actives have a fitted effect of over 60% in size
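Protein-peptide AlphaScreen: BAZ2B 50 nM, b-H3K14Ac 50 nM, 1x PBS pH 7.4 + 0.01% Tween-20. Preincubation 30 min RT; cpd 30 min RT (top 110 uM); beads 20 min RT, light-protected.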
Active calls of the source: *; ? = inconclusive; · = not tested or not shown; [ ] = another dose, or the depositor's remark. The call rests on the fitted dose curve; in most records, active means well fitted curve in the direction sought with a large enough effect; inconclusive means small, poorly fitted or top-dose-only effect, or another doubt; inactive means no such curve, though single readings can be large; an effect the other way counts as inactive or inconclusive. Potency means the concentration at half of the fitted maximal effect.

SMILES	Sfp PPTase inh	JMJD2A Tudor inh	G9a inh	HP1b binding inh	BAZ2B block
COc1ccc(C)cc1NC(=O)C(OC(=O)CNC(=O)c1ccccc1)c1ccccc1 (centres undefined)	·	-14%	·	·	·
N/C(Cn1cncn1)=N\NC(=O)C(=O)Nc1cccc(C(F)(F)F)c1	-13%	-27%	0%[59 µM]	33%	8%
CCCC(C(=O)Nc1ccc(S(=O)(=O)N2CCCC2)cc1)c1ccccc1 (centres undefined)	·	-31%	?	10%	7%
CCCCCN1C(C(=O)c2ccccc2)=C(OC(=O)CC)c2ccccc2S1(=O)=O	·	?	-6%[59 µM]	26%	-16%
COc1ccc(OCc2n[nH]c(=S)n2-c2ccc(C)cc2)cc1	-23%	?	?	7%	-32%
CN(C(=S)NC(=O)c1ccc(Cl)cc1)C1CCCCC1	50µM*	-33%	8.9µM*	-22%	45µM*
CCOC(=O)c1cc(S(=O)(=O)Nc2ccc(F)cc2F)cn1C	8%	-11%	·	22%	-12%
CCOc1ccc(C2CC(c3ccccc3C)n3nc(N)nc3N2)cc1 (centres undefined)	15%	20µM*	?	-9%	-12%
Cc1sc2nc(CSCC(=O)Nc3ccc(C(F)(F)F)cc3)[nH]c(=O)c2c1C	·	-10%	-6%[2.33 µM]	49%	8%
CC(C)n1cnc2c(N(C)c3ccccc3)nc(N(CCN(C)C)Cc3ccccc3)nc21	?	45µM*	?	?	32µM*
COc1ccc(C(=O)N/C(=C\c2ccccc2)C(=O)NC(CCSC)C(=O)O)cc1 (centres undefined)	23%	-2%	56µM*	44%	10%
CC(C)c1ccc(OCC(=O)NCCS(=O)(=O)N2CCN(c3ccc(F)cc3)CC2)cc1	·	0%	-4%[59 µM]	24%[57 µM]	-2%
CCOc1ccc(/C(C)=N/N2C(=O)C(CC(=O)Nc3ccc(OC)cc3[N+](=O)[O-])SC2=Nc2cccc(C)c2C)cc1 (centres undefined)	-9%	-29%	35µM*	9%	-38%
CC(C)N(C)C1=CC(=O)C(N(C)C(C)C)=CC1=O	·	-22%	·	-13%	·
COc1ccc(N2CCN(Cc3cccn3-c3nnc(N4CCN(C5CCCCC5)CC4)s3)CC2)cc1	·	50µM*	?	?	?
CC1CCCN(C2=C(Cl)C(=O)N(c3cccc(Cl)c3)C2=O)C1 (centres undefined)	-24%	93%	64%[59 µM]	253%	95%
O=C1C2CC=C(Cl)CC2C(=O)N1CCC[n+]1ccccc1 (centres undefined)	12%	-14%	-4%[0.501 µM]	41%	-1%
Cn1nc(-c2ccccc2)c(CO)c1Oc1ccc(F)cc1	8%	20µM*	19%	-5%	-13%
O=C(CCc1nnc(-c2ccc3c(c2)OCO3)o1)NC(c1cccnc1)C(F)(F)F (centres undefined)	12%	-9%	4%	46%	-23%
C[C@H](CO)N1C[C@H](C)[C@@H](CN(C)S(=O)(=O)c2cccs2)Oc2c(NC(=O)Cc3ccccc3)cccc2C1=O	·	-25%	·	13%	·
COc1cc(NC(=O)CCCc2c[nH]c3ccccc23)cc(OC)c1	20%	?	-18%[59 µM]	-14%	?
COC1=C/C(=C/c2c(N)n3nc(-c4ccc(C)cc4)sc3nc2=O)C=CC1=O	-6%	?	?	7%	50µM*
CC(C(=O)Nc1ccc(C(F)(F)F)cc1)N(C)CC(=O)N1CCN(Cc2ccccc2)CC1 (centres undefined)	·	0.89µM*	·	20µM*	·
S=C(c1ccc2c(c1)OCO2)N1CCCCCC1	-29%	-15%	50µM*	9%	3%
COc1cccc(NC(=O)CN2CCN(C(=O)c3ccco3)CC2)c1	3%	-12%	11%	24%	-17%
SMILES	Sfp PPTase inh	JMJD2A Tudor inh	G9a inh	HP1b binding inh	BAZ2B block
N#CC1=C2SCN(C3CCCCC3)CN2C(=O)CC1c1c(F)cccc1Cl (centres undefined)	·	22µM*	2.8µM*	?	·
CC(C)OC(=O)Nc1ccc2c(c1)N(C(=O)N1CCN(C)CC1)c1ccccc1CC2	-18%	0.89µM*	?	45µM*	40µM*
O=C(CSc1nccn1Cc1ccco1)Nc1cccc(F)c1	6%	-21%	18%	8%	-34%
COC(=O)c1ccc(Cl)cc1NC(=O)N1CC2CCCN2c2ccccc21 (centres undefined)	·	?	8.9µM*	3%	?
CC1=CC(c2ccccc2)n2nc(N)nc2N1 (centres undefined)	·	-12%	·	43%	·
COC(=O)/C(=C\C(=O)c1ccc([N+](=O)[O-])cc1)Nc1ccc(OC)cc1	-8%	18µM*	·	11µM*	5.6µM*
OC1=C(O)c2nc3cc(C(F)(F)F)ccc3nc21	50µM*	-22%	?	5%	-30%
CC(=O)N/C(=C/c1ccccc1)C(=O)N1CCCCC1	8%	-10%	50µM*	19%	-1%
COc1cccc(C2/C(=C(\O)c3ccc4c(c3)OCCO4)C(=O)C(=O)N2CCCn2ccnc2)c1 (centres undefined)	15%	63µM*	?	20%	56µM*
CCN(CC)C(=O)Cn1cc(C(=O)C(=O)NCCc2c[nH]c3ccccc23)c2ccccc21	-5%	?	22%	-6%	?
CCCN1CNc2c(c(=O)[nH]c(=S)n2CCC(C)C)C1	·	-3%	·	57%	·
CCOc1ccc(C(=O)NC(=S)Nc2ccc(N3CCCCC3)cc2)cc1[N+](=O)[O-]	20µM*	?	6.3µM*	11µM*	8.9µM*
Cc1c(Cl)cccc1NC(=O)Nc1c(C)n(C)n(-c2ccccc2)c1=O	12%	-2%	79µM*	38%	-1%
O=C(CC1S/C(=N/N=C2CCCCCC2)NC1=O)Nc1ccccc1C(F)(F)F (centres undefined)	11%	-12%	53%	33%	3%
C/C(=N/NC(=O)c1ccc(Br)s1)c1ccncc1	10%	-12%	71µM*	32%	-20%
CN1C/C(=C/c2ccccc2[N+](=O)[O-])C(=O)/C(=C\c2ccccc2[N+](=O)[O-])C1	·	-15%	·	9%	·
CCN(CCn1cccn1)C(=O)CC1C(=O)NCCN1CCc1ccccc1 (centres undefined)	2%	-12%	·	2%	-36%
CN(C)c1ccc(CNC(=O)Cn2ccc3cc(S(=O)(=O)N4CCCCCC4)ccc32)cc1	·	?	?	22%	?
COc1ccc(OCc2n(CC(=O)OC3CC(C)CCC3C(C)C)c3ccccc3[n+]2C)cc1 (centres undefined)	35µM*	?	?	42%	-26%
N=c1sccn1CC(=O)Nc1ccc(SC(F)F)cc1	-22%	-24%	50µM*	2%	-17%
COc1cccc(NC(=O)CCNC(=O)Cn2cnc3ccccc3c2=O)c1	·	-13%	-29%[59 µM]	4%	-16%
COc1ccc(CC(=O)NCc2nnc(SCc3ccc([N+](=O)[O-])cc3)n2C)cc1	15%	-15%	13%	18%	-13%
